# Screens deposited in PubChem by Broad Institute.
# miR-122 inh: miR-122 suppressors via Renilla sensor increase, primary screen, cell-based, Huh7 psiCHECK-miR122, Renilla luciferase, single point; 48 h; activation, % at 12.5 µM; hit rate 0.14% among 340,000; AID 623901, 2012;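 active = mean activation of 30% or more, with every replicate also reaching 30%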;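 note: 0% = median of neutral control wells and 100% = median of positive control wells; higher luciferase signal means stronger suppression of miR-122 activity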
# An asterisk follows results filed as active. Only a selection was taken, and hits are over-represented in it overall.
SMILES,miR-122 inh
CCCN(C)C[C@H]1Oc2ncc(-c3ccccc3OC)cc2C(=O)N([C@@H](C)CO)C[C@@H]1C,3
CCCC(=O)Nc1ccc2c(c1)C(=O)N(C)C[C@@H](OC)[C@@H](C)CN[C@@H](C)CO2,0
CCC(=O)Nc1ccc2c(c1)OC[C@H](C)N(Cc1ccccc1F)C[C@@H](C)[C@@H](OC)CN(C)C2=O,-4
CCCC#Cc1cnc2c(c1)C(=O)N([C@H](C)CO)C[C@@H](C)[C@@H](CN(C)Cc1cccnc1)O2,6
O=c1c2ccccc2nc(/C=C/c2ccc([N+](=O)[O-])o2)n1CCCO,80*
COc1ccccc1CNS(=O)(=O)c1ccc(-c2cc(C)no2)cc1,-95
C[C@H]1CN([C@@H](C)CO)C(=O)c2cc(C#CC3(O)CCCC3)cnc2O[C@@H]1CN(C)S(=O)(=O)c1ccc(F)cc1,-3
COc1ccc(-c2c(C(C)=O)c(C)nc3sc4c(c23)NC(c2ccccc2)NC4=O)cc1 (stereo not drawn),36*
OC(c1cc(C(F)(F)F)nc2c(Cl)cc(Cl)cc12)C1CCCCN1 (stereo not drawn),41*
Cc1ccccc1NS(=O)(=O)c1cc(C(=O)Nc2cccnc2)ccc1C,-122
CCc1ccc(-c2cc(C)no2)cc1S(=O)(=O)NCCc1ccc(OC)c(OC)c1,-132
C/C=C/c1ccc2c(c1)O[C@@H](CN(C)C(=O)CC1CC1)[C@@H](C)CN([C@H](C)CO)S2(=O)=O,-6
C[C@@H]1CN([C@H](C)CO)C(=O)Cc2cc(NC(=O)Nc3cccc4ccccc34)ccc2O[C@@H]1CN(C)C(=O)NC1CCCCC1,-121
C[C@@H]1CN([C@@H](C)CO)S(=O)(=O)c2ccc(-c3ccc(C(=O)N(C)C)cc3)cc2O[C@@H]1CN(C)C,2
C[C@@H]1CN([C@@H](C)CO)S(=O)(=O)c2ccc(Br)cc2O[C@H]1CN(C)C(=O)c1ccc2c(c1)OCO2,-6
C[C@@H]1CN([C@H](C)CO)C(=O)c2cccc(NC(=O)c3ccc(-c4nccs4)cc3)c2O[C@@H]1CN(C)Cc1ccc(C(=O)Nc2ccccc2N)cc1,-203
COc1ccc(NC(=O)N(C)C[C@@H]2Oc3ncc(C#Cc4ccc(OC)c(OC)c4)cc3C(=O)N([C@H](C)CO)C[C@@H]2C)cc1,16
C[C@H]1CN([C@@H](C)CO)C(=O)c2cc(C3=CCCCC3)cnc2O[C@H]1CN(C)Cc1cccc(F)c1,5
COc1nnc(-c2ccc(N3CCOCC3)c(NC(=O)c3ccccc3)c2)c2ccccc12,45*
Cc1ccc(C2CN(C)C3(C(=O)Nc4ccccc43)C23COc2ccccc2C3=O)cc1 (stereo not drawn),-295
C[C@H](CO)N1C[C@H](C)[C@H](CN(C)Cc2cccc(F)c2)Oc2ncc(Br)cc2C1=O,-23
CCN(CC)S(=O)(=O)c1cc(C(=O)N(C)CC(=O)Nc2ccc(Cl)cc2)ccc1Cl,-168
CO[C@H]1CN(C)C(=O)c2cc(NC(=O)Cc3ccccc3)ccc2OC[C@@H](C)N(C)C[C@H]1C,-1
CCC(=O)N(C)C[C@@H]1Oc2cc(-c3cccc(C#N)c3)ccc2S(=O)(=O)N([C@@H](C)CO)C[C@@H]1C,2
Cc1ccc(-c2nnc(Nc3ccc4c(c3)OCO4)c3ccccc23)cc1S(N)(=O)=O,-180
SMILES,miR-122 inh
C[C@H]1CN([C@@H](C)CO)C(=O)c2cc(C#CCN(C)C)cnc2O[C@H]1CN(C)C(=O)Cc1ccncc1,-11
CC1CCCCC1NC(=S)Nc1ccc(SC(F)F)cc1 (stereo not drawn),-115
C[C@H]1CN([C@@H](C)CO)C(=O)c2cc(-c3cccnc3)cnc2O[C@@H]1CN(C)C(=O)Nc1ccc(F)cc1,9
C/C=C/c1cnc2c(c1)C(=O)N([C@@H](C)CO)C[C@@H](C)[C@H](CN(C)C(=O)Cc1cccnc1)O2,-1
CCOc1ccccc1NS(=O)(=O)c1ccc(-c2cnc(C3CC3)o2)cc1,-127
CCN(CC)c1ccc(C(=C2C=CC(=[N+](CC)CC)C=C2)c2ccc(N(CC)CC)cc2)cc1,38*
CCCNC(=O)N(C)C[C@@H]1Oc2ncc(C#C[C@H](C)O)cc2C(=O)N([C@H](C)CO)C[C@H]1C,0
CCN(CC)C(=O)CC(c1ccc(N(C)C)cc1)c1c(OC)cc(OC)c2c(-c3ccccc3)cc(=O)oc12 (stereo not drawn),-99
CO[C@@H]1CN(C)C(=O)c2cc(NC(=O)C3CCOCC3)ccc2OC[C@@H](C)N(C)C[C@H]1C,-1
COCC(=O)N(C)C[C@H]1Oc2ncc(C#Cc3ccccc3OC)cc2C(=O)N([C@H](C)CO)C[C@@H]1C,4
C[C@H](CO)N1C[C@H](C)[C@@H](CN(C)CC2CCCC2)Oc2ncc(-c3cccc(F)c3)cc2C1=O,-4
CO[C@@H]1CN(C)C(=O)c2cc(NC(=O)Nc3ccccc3)ccc2OC[C@H](C)NC[C@@H]1C,-2
CCCNC(=O)N(C)C[C@H]1Oc2ncc(C#CCC3CCCC3)cc2C(=O)N([C@H](C)CO)C[C@@H]1C,4
CNC[C@H]1Oc2cc(C#C[C@H](C)O)ccc2S(=O)(=O)N([C@H](C)CO)C[C@@H]1C,-1
Cc1ccc(SC(C)C(=O)NCCC2=CCCCC2)cc1 (stereo not drawn),-114
C[C@@H]1CN([C@@H](C)CO)C(=O)c2cc(-c3ccc(F)cc3)cnc2O[C@H]1CN(C)C(=O)c1cccnc1,-8
CCCNC(=O)N(C)C[C@H]1Oc2cc(C#CCOC)ccc2S(=O)(=O)N([C@H](C)CO)C[C@@H]1C,-5
Cc1ccc(S(=O)(=O)N(C)C[C@@H]2Oc3cc(-c4cccc(F)c4)ccc3S(=O)(=O)N([C@@H](C)CO)C[C@H]2C)cc1,9
COc1ccc(S(=O)(=O)N(C)C[C@H]2Oc3cc(C#CC4CCCC4)ccc3S(=O)(=O)N([C@H](C)CO)C[C@@H]2C)cc1,-101
CCCNC(=O)NNC(=O)c1cc(-c2ccc3c(c2)OCO3)nc2ccccc12,-102
COc1ccc(OC)c(Nc2nc(N)nc(CCl)n2)c1,32*
COCC(=O)N1[C@@H](CO)[C@@H]2c3ccccc3N(C(=O)c3cccnc3)C[C@@H]21,42*
FC(F)(F)c1cnc(N2CCCN(C(=S)Nc3ccccc3)CC2)c(Cl)c1,37*
Cc1ccc(-c2cnc3c(c2)C(=O)N([C@H](C)CO)C[C@@H](C)[C@@H](CN(C)C(=O)Cc2ccncc2)O3)cc1,-1
COCC(=O)N(C)C[C@H]1Oc2cc(C#CC3CC3)ccc2S(=O)(=O)N([C@H](C)CO)C[C@@H]1C,-2
SMILES,miR-122 inh
Cn1c(-c2ccc(N)cc2)nc2ccccc21,36*
CC(=O)N(C)C[C@H]1[C@H](c2ccc(-c3cccnc3)cc2)[C@@H](CO)N1C(=O)C1CC1,-125
Cc1c(Cl)cccc1NC(=O)CCCn1cnc([N+](=O)[O-])n1,-251
CNC[C@@H]1Oc2ncc(C#CCC3CCCC3)cc2C(=O)N([C@H](C)CO)C[C@H]1C,14
CN(C)CC(=O)N1CCCCN2[C@@H](CO)[C@@H](c3ccc(/C=C/c4ccccc4)cc3)[C@@H]2C1,32*
CN1C(=O)c2cc(NC(=O)NC3CCCC3)ccc2OC[C@H]2O[C@@H](CC(=O)O)CC[C@H]21,-138
C[C@@H]1CN([C@H](C)CO)C(=O)c2cc(C#CC3(O)CCCC3)cnc2O[C@@H]1CN(C)S(=O)(=O)c1ccc(F)cc1,-13
CC(C)C#Cc1cnc2c(c1)C(=O)N([C@H](C)CO)C[C@H](C)[C@H](CN(C)C(=O)c1ccccc1)O2,1
